# From PubChem BioAssay
# Not all results are given here.
# aSyn 5UTR act – Activators working through SNCA 5'UTR binding (MLPCN). alpha-synuclein 5'UTR reporter, activators screen. activity score, % (tested at 7.5 µM), hits read low. hit rate 7.1% among 300,000; in the data active = activity score below about -60%
# Numbers stand for hits; . = inactive.
SMILES,aSyn 5UTR act
c1ccc(-c2csc(Nc3cccnc3)n2)nc1,-218.0
CCOC(=O)c1sc2nc3n(c(=O)c2c1C)CCCCC3,-214
COc1ccc2nc(Cl)c(/C=N/Nc3ccccn3)cc2c1,-88
COc1ccc(NC(=S)NC(=O)c2ccccc2)cn1,-137.8
CN(C(=O)c1ccco1)c1nc(-c2ccccc2)cs1,-158
COc1ccc(-c2csc(NNC3=NCCCCC3)n2)cc1,-63
COc1cc(/C=N/NC(=Nc2ccc(C)cc2)c2nc3ccccc3s2)ccc1O,-148
COc1ccc(CCn2c(=N)c(C(=O)NCc3ccco3)cc3c(=O)n4ccccc4nc32)cc1,-73
COc1ccccc1Oc1ccc(N/C=C/C(=O)c2ccco2)cc1,-199.1
O=C(/C=C/c1c(F)cccc1Cl)Nc1ccncc1,-328.4
CSc1cccc(NC(=O)c2ccccn2)c1,-103
COc1ccccc1-n1c(C)cc(/C=C2\C(=N)N3N=C(CC(=O)N4CCOCC4)SC3=NC2=O)c1C,-71.6
O=C(c1cnn(-c2nc3ccccc3s2)c1)c1ccccc1O,-117.3
O=C(Nc1ccc(O)cc1)c1ccc(NC(=O)c2cccs2)cc1,-69.6
CC1Sc2ccc(C(=O)OCc3ccccc3Cl)cc2NC1=O (stereo unspecified),-146.9
O=C(Nc1cc2c(cc1Cl)OCCCO2)c1ccccc1,-151.4
O=C(NNc1c2ccccc2nc2ccccc12)c1ccccc1O,-92.9
CCN(CC)C(=O)c1sc2nc(-c3ccc(OC)cc3)cn2c1C,-150
CC(=O)N1CCC(=NNc2nc3ccccc3[nH]2)CC1,-66.4
CCN1CCN(C(=O)/C=C/c2c(F)cccc2Cl)CC1,-90.0
CCC1CCCCN1C(=O)CSc1nnc(-c2cccs2)o1 (stereo unspecified),-74
COc1cccc(C(=O)NCC(=O)N2CCC(C)CC2)c1,-115
Cc1sc(NC(=O)c2ccccc2)c(C#N)c1-c1ccccc1,-141.3
COc1ccc(Cl)cc1C(=O)Nc1ccc2c(c1)OCO2,-130
Cn1c(SCc2ccccc2Cl)nc2ccccc21,-190
SMILES,aSyn 5UTR act
O=c1oc2c(-c3cccc(F)c3)cc(O)cc2s1,-79.5
FC(F)Sc1ccc(NC(=S)NC2CCCCC2)cc1,-109
COc1ccc(NS(=O)(=O)c2cc(C)ccc2NC(=O)c2cc(C)oc2C)cc1,.
NC(=O)CSCc1nc2ccccc2s1,-64.7
CS/C(N)=N/N=C/c1cc(C)ccc1O,-93.9
COc1ccc2[nH]c3c(=O)n(CCc4ccccc4)cnc3c2c1,-76
Cc1sc2c(c1C)CN(CCN1CCOCC1)CN2C(=O)c1ccccc1,-82
Cc1nc(COC(=O)c2c(C)nn(-c3ccccc3)c2C)cs1,-104
CC(=O)c1sc(N/N=C\c2ccccc2O)nc1C,-188
CN(C)Cc1c(-c2ccc(Cl)cc2)nc2ccccn12,-151
CCOC(=O)CSC1=C(C#N)C(c2ccc(C)o2)CC(=O)N1 (stereo unspecified),.
Nc1[nH]n(-c2ccccc2)c(=O)c1N=Nc1ccc2c(c1)OCO2,-204.6
O=C(NCCc1ccccc1)c1ccc(Cl)cc1[N+](=O)[O-],-167
Cc1cccc(C(=O)Nc2cccc(C(=O)N/N=C/c3ccc4c(c3)OCO4)c2)c1,-109.2
COc1ccc(C(=O)c2c[nH]c3ccccc23)cc1,-196
CC(Cc1cccs1)NC(=O)Nc1ccc(Cl)c(Cl)c1 (stereo unspecified),-89.6
N#CCN1CCN(CC(=O)Nc2ccc(OCc3ccccc3)cc2)CC1,-62
NC(=O)c1c(/N=C/c2cccnc2)sc2c1CCCC2,-102
COc1ccccc1C1=NN(C(=S)Nc2ccccc2)C(c2ccco2)C1 (stereo unspecified),-154
CCS/C(N)=N/N=C/c1cc(C)ccc1O,-82.2
COC(=O)c1ccc(COC(=O)c2nn(C)c(=O)c3ccccc23)cc1,-64.3
Cc1ccc2nc(-c3cc(N)cc(N)c3)oc2c1,.
Cc1ccc(C(=O)Nc2nnc(SCC(=O)N3CCCc4ccccc43)s2)cc1,.
Cc1[nH]c2ccccc2c1N=Nc1ccccc1C(=O)O,-70
CCN(C(=O)c1ccco1)c1nc(-c2ccc(OC)cc2)cs1,-159
SMILES,aSyn 5UTR act
O=C(CCc1nc2ccccc2c(=O)[nH]1)Nc1nc(-c2cccs2)cs1,-88.8
Cc1ccc(-c2csc(NC(=O)c3cccc(C)c3)c2C(=O)O)cc1,-71
CC(C)(C)C1CCC(OC(=O)CN2CCOCC2)CC1 (stereo unspecified),-107.9
N#CCC(=O)N/N=C/c1cn(Cc2ccc(Cl)c(Cl)c2)c2ccccc12,.
O=C(O)c1ccccc1C(=O)Nc1ccccc1NC(=O)c1ccccc1C(=O)O,-126
COC(=O)c1c(-c2ccncc2)csc1NC(=O)c1ccoc1C,-120
Nc1ccc2nc(-c3cccs3)[nH]c2c1,-156
CCCN1CCN(C(=O)c2cc(COc3ccc(F)c(F)c3)on2)CC1,-74
COc1ccc(C2=NOC(CN3C(=O)c4ccccc4S3(=O)=O)C2)cc1 (stereo unspecified),-175.4
